In the library only some 2.2% were active in any assay of this set; here they are far more common.
TDP-43 yeast inh = rescues yeast growth from TDP-43 toxicity; actives 1.8% (n = 410,000); AID 652104; TDP-43 expressing yeast growth rescue, BacTiter-Glo, 24 h; Potency, µM (titrated, usually from 46.1 µM), for the others: top-dose growth rescue (activation), actives largely listed as activators; note: % of control where 0% means no effect; nearly all actives have a fitted effect of over 50% in size
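Readout is BacTiter-Glo luminescence of cell growth, so inhibitors register as activators. TDP-43-expressing yeast at OD600=0.02 in galactose medium, after raffinose pregrowth to mid-log, were incubated with compound for 24 hr at 30 deg C.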
FUS yeast rescue = rescues growth of FUS-expressing yeast; S. cerevisiae FUS-expressing, growth rescue, OD600, 24 h; Potency, µM (doses to about 76.6 µM), most hits filed as activators; actives 0.24% (n = 390,000);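 note: plate controls were DMSO vehicle for no effect and reference control for full effect; nearly all actives have a fitted effect of over 55% in size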
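S. cerevisiae expressing FUS from galactose induction served as the toxicity model. Growth after 24hr at 30C, read as absorbance at 600 nm, indicates suppression of toxicity; compounds dosed at several concentrations.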
Mito fusion act = mitochondrial division inhibition or fusion activation; S. cerevisiae fusion-defective mutant growth rescue, CellTiterGlo 48 h; Potency, µM (doses to about 46.1 µM), without a hit: at the top dose growth rescue (activation), most hits filed as activators; actives 0.23% (n = 320,000); note: % of control where 0% means no effect; nearly all actives have a fitted effect of over 45% in size
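Yeast fusion mutant, YPEG (non-fermentable carbon), compound, 48 h at 37C non-permissive; CellTiterGlo added, 10 min RT, luminescence read. Rescued growth = division inhibition.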
Abeta rescue = A-beta toxicity reversal in yeast. yeast expressing A-beta42, growth rescue, OD600, 48 h; response scale: 0% DMSO, 100% iron-clioquinol control. Potency, µM (top dose mostly 46.1 µM), usual class: activators. actives 0.063% (n = 410,000). AID 1347071; note: nearly all actives have a fitted effect of over 55% in size
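Yeast A-beta toxicity model in growth medium with pinned compounds, 48 h at 30 C; growth read as absorbance at 600 nm. Normalized to FeCl3/clioquinol equimolar mix (positive) and DMSO (negative).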
aSyn rescue = alpha-synuclein toxicity inhibition in yeast. AID 652106. actives 0.14% (n = 370,000). Potency, µM (top dose mostly 46.1 µM), for the others: at the highest dose growth rescue (activation), most hits filed as activators. Yeast expressing alpha-synuclein, growth rescue, BacTiter-Glo, 24 h; note: % of control where 0% means no effect; nearly all actives have a fitted effect of over 65% in size
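Rescue of yeast growth: cells expressing toxic alpha-synuclein, induced in galactose at OD600 0.02, incubated with compound 24 h at 30 C. ATP luminescence quantified growth; inhibitors of toxicity appear as activators.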
Active calls of the source: *; i = inactive; ? = inconclusive; / = not tested or not shown; [ ] = another dose, or the depositor's remark. Calls come from the whole dose curve; as a rule, active = well fitted curve in the direction sought with a large enough effect; inconclusive = small, poorly fitted or top-dose-only effect, or another doubt; inactive = no such curve, though single readings can be large; an effect the other way counts as inactive or inconclusive. Potency is the fitted concentration of half-maximal effect.

SMILES	TDP-43 yeast inh	FUS yeast rescue	Mito fusion act	Abeta rescue	aSyn rescue
COc1ccc(S(=O)(=O)NC(=O)C2(C)CCN2C(=O)C2(c3ccccc3)CCCC2)cc1 (stereo not drawn)	?	i	/	i	-10%
CC(C)(C)c1ccc(NC(=O)COC(=O)c2ccccc2OCC(=O)Nc2ccc(Br)cc2)cc1	/	/	/	/	-4%
Cc1cc2n(n1)CCCN2C(=O)Nc1ccc(Cl)cc1	18%	i	/	i	/
Cc1cc(Nc2cccc(C(F)(F)F)c2)nc2ccc(NC(=O)Cc3ccc(Cl)cc3)cc12	14µM*	i	/	i	/
Cc1ccc(Cl)cc1N1CCN(CCNC(=O)Nc2ccccc2Cl)CC1	-11%	i	/	i	/
Cc1c(CCNC=O)cc(C)c2c3c(oc12)CCCC3	16µM*	/	/	i	17%
Clc1ccc(C[n+]2csc3ccccc32)cc1	25µM*	/	11µM*	i	-11%
COc1ccc(NC(=O)CC2C(=O)N(c3ccc(F)cc3)C(=O)N2Cc2ccco2)cc1 (stereo not drawn)	4%	i	/	i	/
CCCCCCCCN1C(=O)[C@H](CC(=O)NCCC(C)C)C[C@@]2(C(=O)OCC)CCCC=C12	-12%	?	/	i	-1%
CCCOc1ccc(C2C(=O)N(C3CCCCCC3)CC(=O)N2CCCOCC)cc1OC (stereo not drawn)	-12%	i	/	i	/
CC1CCCN(c2ncnc3c2cnn3-c2ccccc2)C1 (stereo not drawn)	?	i	5%	i	10%
O=C(/C=C/c1ccc(F)cc1)NC(=S)NNC(=O)c1cnccn1	?	i	-2%	i	1%
Cc1nnc(NC(=O)c2nc(SCc3ccccc3F)ncc2Cl)s1	16µM*	?	/	i	/
Cc1ccc(C(C)C)cc1OCC(=O)N/N=C/c1ccc2c(c1)OCCO2	13µM*	i	14%	i	0%
Cc1ccc(NC(=O)c2cccs2)cc1	-23%	28µM*	0%	i	-27%
O=C(Nc1cccc2c1[nH]c1ccccc12)C(F)(F)F	14µM*	i	0%	i	0%
CC(Cc1cccs1)NC(=S)Nc1ccc(Cl)c(Cl)c1 (stereo not drawn)	-17%[0.397 µM]	i	16%	11µM*	0%
CC1=C(c2ccc(F)cc2)S(=O)(=O)N=C1N1CCC(C(=O)NCCc2ccco2)CC1	20%	i	/	i	/
Cc1ccc(C)c2sc(N3CCN(C(=O)C(C)(C)C)CC3)nc12	35µM*	i	/	i	/
N#CC1C=Cc2c(ccc3ccccc23)N1C(=O)c1ccccc1 (stereo not drawn)	25%	/	/	i	8%
Cc1ccc(NC(=O)Cc2ccc(-c3ccccc3)cc2)nc1	7.1µM*	i	4%	?	7%
Fc1ccc(-c2nnc3n2CCCCC3)cc1	-11%[9.22 µM]	i	16µM*	i	1%
CCCN(CC(=O)Nc1ccccc1Br)CC(=O)Nc1ccc(F)c(F)c1F	?	i	-41%	i	23%
CCOc1cc(C)c(C(C)C)cc1S(=O)(=O)n1ccnc1CC	20µM*	i	/	i	/
O=C(NC1CCCCC1)c1cc2c(Cl)nc3ccccc3c2s1	12%	i	/	i	/
SMILES	TDP-43 yeast inh	FUS yeast rescue	Mito fusion act	Abeta rescue	aSyn rescue
COc1ccc(N2CCN(C(=O)CCC(=O)N3CCOc4ccc(Cl)cc43)CC2)cc1	16µM*	i	3%	i	10%
Cc1ccc(Cl)cc1N1CCN(C(=O)c2cn(C)c3ccc(S(=O)(=O)N4CCCC4)cc3c2=O)CC1	-10%	i	/	i	/
CCCCCC/C=N/Nc1nnc(Cc2ccccc2)c(=O)[nH]1	20µM*	i	-8%	i	-4%
O=S(=O)(c1ccccc1)n1nc(-c2ccc(Cl)cc2)nc1NCc1ccc(F)cc1	-16%	i	/	i	-3%
O=C(Nc1ccc(F)cc1)c1ccc(Cn2nc(N3CCN(c4ccccc4)CC3)ccc2=O)o1	22µM*	?	/	i	/
Clc1ccc(-c2nc3cnccn3c2Nc2ccc3c(c2)OCO3)cc1	?	?	?	i	12%
Cc1nc(SCc2cccc(Oc3ccccc3)c2)n[nH]1	28µM*	i	0%	i	-32%
CC(OC(=O)c1cc(-c2cccnc2)nc2ccccc12)C(=O)Nc1ccc2ccccc2c1 (stereo not drawn)	-7%	5.6µM*	3%	i	9%
CC(Oc1ccccc1)C(=O)Nc1nnc(S(=O)(=O)N2CCCCCC2)s1 (stereo not drawn)	20µM*	i	2%	i	-21%
Cc1noc(/C=C/N(C)C)c1S(=O)(=O)N1CCCC(C(=O)Nc2ccc3c(c2)OCO3)C1 (stereo not drawn)	2%	5.6µM*	-1%	i	0%
c1ccc2c(c1)OCC(CNc1ncnc3sccc13)O2 (stereo not drawn)	20µM*	i	8%	i	12%
COc1ccc(-c2nc3ccc([N+](=O)[O-])cc3[nH]2)cc1	16%	i	16%	i	11%
CC(C)CCNC(=O)c1cc(-c2ccc(Br)s2)nc2ccccc12	-17%	i	/	i	/
CSc1ccc(-c2nc3cnccn3c2Nc2ccc3c(c2)OCO3)cc1	25µM*	i	0%	i	14%
O=S(=O)(NCCc1ccccc1)c1ccc(Br)s1	?	i	8%	i	5%
CC(C)(C)OC(=O)N1CCC(c2c(C(=O)Nc3ccc4c(c3)OCCO4)cnn2-c2ccc(F)cc2)CC1	?	i	/	i	/
COCCNc1nc(Oc2cccc3ccccc23)c2sccc2n1	16µM*	i	/	i	18%
CC(C)(C)OC(=O)N1CCC(c2c(C(=O)NCc3ccccc3)cnn2-c2cccc(F)c2)CC1	-14%	?	/	i	/
CCCCCOc1ccc(C(=O)NCC2(c3ccccc3)CCOCC2)cc1	-10%	?	16%	i	3%
COc1ccc(C(=O)NCC2OCCc3ccccc32)c(O)c1 (stereo not drawn)	14µM*	i	14%	i	-12%
COc1ccc(Br)cc1C1NC(c2ccc3c(c2)OCO3)=CC(c2ccccc2O)N1 (stereo not drawn)	/	/	/	/	-2%
O=S(=O)(c1cccc2ccccc12)N1CCN(c2ccc(Cl)c(Cl)c2)CC1	-4%	i	/	i	18%
COC(=O)C1CCN(C(=O)c2cc(-c3ccc(Cl)s3)nc3ccccc23)CC1	35µM*	?	?	i	?
